High-throughput results (PubChem BioAssay)
sEH act = soluble epoxide hydrolase activators, primary screen, biochemical, human sEH; Bifunctional epoxide hydrolase 2 (Homo sapiens), P34913; purified human sEH enzymatic activity, activator screen; hit rate 0.04% among 91,000; activation, % at 2 µM; AID 717, 2007; in the data active = activation above about 37%
Target sequence (P34913 whole entry, looked up): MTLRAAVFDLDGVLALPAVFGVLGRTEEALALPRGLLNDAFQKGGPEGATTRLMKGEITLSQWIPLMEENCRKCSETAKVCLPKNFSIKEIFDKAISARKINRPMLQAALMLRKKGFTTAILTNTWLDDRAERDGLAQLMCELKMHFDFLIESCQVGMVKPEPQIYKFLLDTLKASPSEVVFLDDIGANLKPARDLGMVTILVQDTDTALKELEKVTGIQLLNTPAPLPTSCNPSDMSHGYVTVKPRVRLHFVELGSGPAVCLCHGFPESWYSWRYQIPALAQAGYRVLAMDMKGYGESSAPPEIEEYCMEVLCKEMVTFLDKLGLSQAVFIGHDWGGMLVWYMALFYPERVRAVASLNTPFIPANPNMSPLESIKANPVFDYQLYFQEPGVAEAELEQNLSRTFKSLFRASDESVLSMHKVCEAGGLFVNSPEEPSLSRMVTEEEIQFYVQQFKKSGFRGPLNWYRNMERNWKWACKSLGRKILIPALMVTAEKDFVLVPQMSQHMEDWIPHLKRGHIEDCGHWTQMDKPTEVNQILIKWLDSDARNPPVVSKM
CYP2C9 act = human CYP2C9 activators, primary screen, biochemical, luminescence; activation factor at 5 µM; recombinant CYP2C9, luciferin-H conversion; active compounds read high; factor 1 = untreated enzyme, 0 = blocked; hit rate 1.4% among 96,000; Cytochrome P450 2C9 (Homo sapiens), P11712; AID 1024, 2008;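 active = activation factor of 2 or more for CYP2C9 at a 5 µM dose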;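 note: 0 = sulfaphenazole-blocked wells and 1 = vehicle-only wells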
CYP2C9 inhib = blockers of cytochrome P450 2C9 activity – biochemical, luminescence, ADME assay, primary screen; P11712; CYP2C9 Supersomes, luciferin-H conversion; inhibition, % at 5 µM; hit rate 20% among 96,000; AID 777, 2007;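 active = blocking of liver enzyme CYP2C9 beyond about 50% at 5 µM, limit read from the data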
CYP2C19 inhib = blockers of cytochrome P450 2C19 activity – biochemical, luminescence, ADME assay, primary screen. CYP2C19 Supersomes, luciferin-H EGE luminescence, 30 min. AID 778, 2007. P33261. hit rate 21% among 96,000. inhibition, % at 5 µM;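 active = CYP2C19 inhibition above a set limit at 5 µM in the primary screen, cut at about 50% in these data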;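 note: plate controls were negative control wells for no effect and 2.5 mM tranylcypromine positive control for full effect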
sEH inhibitor = soluble epoxide hydrolase inhibitors, primary screen, biochemical, human sEH; hit rate 0.34% among 91,000; inhibition, % at 2 µM; AID 707, 2007; recombinant human sEH enzymatic activity assay; Bifunctional epoxide hydrolase 2 (Homo sapiens), P34913; in the data active = inhibition above about 80%
CYP2C19 activ = human CYP2C19 activators, primary screen, biochemical, luminescence; 96,000 tested, under 10 active; activation factor at 5 µM; recombinant CYP2C19, luciferin-H EGE luminescence; active compounds read high; 0 = fully inhibited enzyme, 1 = untreated enzyme; AID 1025, 2008;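 active = activation factor of at least 2 at 5 µM in the primary screen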;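 note: 0 = wells with 2.5 mM tranylcypromine and 1 = vehicle-only wells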
Numbers without * were called inactive. Hits are enriched below; roughly 27% of the tested compounds scored in any of these assays.

For Cc1ccsc1C1C=C(c2cccc(Br)c2)Nc2ncnn21 (stereo unspecified) the results were sEH act 1.3, CYP2C9 act 0.4, CYP2C9 inhib 62.3*, CYP2C19 inhib 62.4*, sEH inhibitor -0.6 and CYP2C19 activ 0.4.
For COC(=O)c1cccc(S(=O)(=O)N2CCC(C)CC2)c1 the results were sEH act 5.5, CYP2C9 act 1.2, CYP2C9 inhib -16.0, CYP2C19 inhib 54.9*, sEH inhibitor -0.1 and CYP2C19 activ 0.5.
Screening CCOC(=O)CN1C(=O)C(O)(c2c(C)[nH]c3ccccc23)c2ccccc21 (stereo unspecified) returned sEH act 8.0, CYP2C9 act 0.1, CYP2C9 inhib 94.1*, CYP2C19 inhib 98.7*, sEH inhibitor -10.4 and CYP2C19 activ 0.
CCN(CC)C(=O)c1cnn(-c2ccccc2)c1NC(=O)c1ccccc1F was read as sEH act -13.2 and sEH inhibitor 12.9.
Screening Cc1ccc2c(c1)c(C)c(C)n2CC(O)CN1CCCCC1C (stereo unspecified) returned CYP2C9 act 0.9, CYP2C9 inhib 5.4, CYP2C19 inhib 74.6* and CYP2C19 activ 0.3.
For O=C1NC2(CCCc3ccccc32)C(=O)N1CCOc1ccc(Br)cc1 (stereo unspecified) the results were sEH act -8.1, CYP2C9 act 0.8, CYP2C9 inhib 16.1, CYP2C19 inhib 4.8, sEH inhibitor 10.8 and CYP2C19 activ 1.
Cc1cccc(NC(=O)CC2C(=O)NCCN2C(=S)Nc2ccccc2)c1 (stereo unspecified) was read as sEH act 8.7, CYP2C9 act 0.7, CYP2C9 inhib 27.9, CYP2C19 inhib 19.4, sEH inhibitor -6.8 and CYP2C19 activ 0.8.
For CCOc1ccc(-c2nc(-c3ccccc3C)no2)cc1 the results were sEH act 4.3, CYP2C9 act 1.3, CYP2C9 inhib -27.0, CYP2C19 inhib 25.8, sEH inhibitor -6.6 and CYP2C19 activ 0.7.
For CO/N=C/NC(=O)c1c(OC)ccnc1Oc1ccc(Cl)cc1 the results were sEH act 7.5, CYP2C9 act 0.8, CYP2C9 inhib 24.3, CYP2C19 inhib 18.7, sEH inhibitor -8.7 and CYP2C19 activ 0.8.
CCOC(=O)C(NC(C)=O)(Nc1ccc(S(=O)(=O)Nc2cc(C)nc(C)n2)cc1)C(F)(F)F (stereo unspecified) was read as sEH act 0.2, CYP2C9 act 0.9, CYP2C9 inhib 11.6, CYP2C19 inhib 3.6, sEH inhibitor 2.8 and CYP2C19 activ 1.
`COc1ccc(CNCc2cc3c(C(C)(C)C)nn(-c4ccccc4)c3[nH]c2=O)cc1` gave sEH act 4.0, CYP2C9 act 0.4, CYP2C9 inhib 58.9*, CYP2C19 inhib 40.6, sEH inhibitor -2.0 and CYP2C19 activ 0.6.
Screening O=C(NCCOc1ccccc1)c1cc2ccccc2o1 returned sEH act -5.5, CYP2C9 act 0.9, CYP2C9 inhib 12.0, CYP2C19 inhib 47.5, sEH inhibitor 2.2 and CYP2C19 activ 0.5.
Screening CC1(C)CC(=O)C2=C(C1)NC(=O)CC2C(=O)NCc1ccc(F)cc1 (stereo unspecified) returned sEH act -1.2, CYP2C9 act 1.1, CYP2C9 inhib -9.4, CYP2C19 inhib 5.2, sEH inhibitor -0.6 and CYP2C19 activ 0.9.
`O=C(c1ccc(COc2ccccc2Cl)o1)N1CCN(Cc2ccc3c(c2)OCO3)CC1` gave CYP2C9 act 0.1, CYP2C9 inhib 86.7*, CYP2C19 inhib 71.8* and CYP2C19 activ 0.3.
For COc1ccccc1CC(=O)NC1CC(C)(C)NC(C)(C)C1 the results were sEH act -8.0, CYP2C9 act 0.8, CYP2C9 inhib 15.1, CYP2C19 inhib 12.5, sEH inhibitor 7.0 and CYP2C19 activ 0.9.
